# Bioassay records deposited in PubChem BioAssay by National Center for Advancing Translational Sciences (NCATS).
# TDP1 cell noCPT – qHTS for Inhibitors of human tyrosyl-DNA phosphodiesterase 1 (TDP1): qHTS in cells in absence of CPT; DT40 Tdp1-/- hTDP1 cells, no CPT, ATP luminescence, 48 h; Potency, µM (highest dose often 46.2 µM), usual class: inhibitors; actives 15% (n = 420,000); AID 686978, 2013; note: nearly all actives have a fitted effect of over 55% in size
#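 Compound effects on proliferation are scored in DT40 Tdp1-/-;hTDP1 cells in the absence of CPT. ATP levels (CellTiter-Glo luminescence) are recorded after a ≥48 hr, 37 °C incubation.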
# ELG1 DNA repair – inhibitors of ELG1-dependent DNA repair in HEK293T cells. HEK293T ELG1-luciferase reporter, luminescence, 16 h; DNA damage induced by 5-fluorouridine. Potency, µM (doses to about 46.1 µM), most hits filed as inhibitors. actives 2.3% (n = 330,000); note: nearly all actives have a fitted effect of over 55% in size
#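 5-Fluorouridine DNA damage + compound/DMSO, 2,000 cells/well, 16 h, 37 °C/5% CO2. ONE-Glo, 30 min RT, luminescence. Readout = decrease in reporter signal.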
# DT40 TDP1 CPT – DT40-hTDP1 cell growth loss with CPT; Potency, µM (series often up to 46.2 µM), usual class: inhibitors; actives 12% (n = 420,000); AID 686979; chicken DT40 Tdp1-/-;hTDP1 cells + 20 nM CPT, ATP luminescence, 48 h; note: nearly all actives have a fitted effect of over 55% in size
#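 Chicken DT40 Tdp1-/- cells complemented with human TDP1, 400 cells/well, exposed to compounds plus 20 nM camptothecin for at least 48 h at 37 C; viability read as ATP content by CellTiter-Glo luminescence.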
# HT1080NT lethal – kills 2HG-producing HT-1080-NT fibrosarcoma cells | HT-1080-NT fibrosarcoma viability, CellTiter-Glo ATP luminescence, 48 h | Potency, µM (titrated, usually from 46.1 µM), most hits filed as cytotoxic | actives 1.6% (n = 360,000);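 note: NT is the 2HG producing partner of a matched IDH1 knockdown line; nearly all actives have a fitted effect of over 55% in size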
#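 Luminescent CellTiter-Glo readout after 48 hours of compound exposure at 37 degrees C defined viability of HT-1080-NT cells. Activity was normalized to DMSO wells and cell-free media wells; concentration-response curves were fitted and assigned curve classes.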
# HT1080 IDH1KD tx – kills HT-1080 cells with IDH1 knockdown; HT-1080 IDH1 knockdown viability, ATP luminescence, 48 h; Potency, µM (highest dose often 46.1 µM), hits mostly cytotoxic; actives 2% (n = 360,000); AID 686971
#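 Viability of IDH1-knockdown HT-1080 fibrosarcoma cells was assessed by CellTiter-Glo after 48 h at 37 °C with titrated compound; concentration-effect curves were classified by fit quality and response size.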
# IL-1B inflam inh – blocks inflammasome-driven IL-1 beta release. THP-1 LPS/ATP IL-1B secretion, AlphaLISA, 16 h; stronger effect = lower value. activity change, % at 57.5 µM. actives 4.7% (n = 360,000). AID 743279; in the data active = activity change below about -50%; inconclusive = mostly about -30% to -49%
#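 Secreted IL-1B measured by AlphaLISA bead assay after 16 h compound exposure of THP-1 cells; compounds (final up to 57.5 uM) added 1 h before LPS (250 ng/mL) and ATP (1.25 mM) stimulation; lower signal means less secretion.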
# Hits are given with their value; - = inactive; ? = inconclusive; . = no result shown; [ ] = dose if it differs, or a comment. Sampled rows, rich in hits. Any-hit rate of the full collection: about 19%. Unless noted, calls come from the whole dose curve; as a rule, active = well fitted curve in the direction sought with a large enough effect; inconclusive = small, poorly fitted or top-dose-only effect, or another doubt; inactive = no such curve, though single readings can be large; an effect the other way counts as inactive or inconclusive.
SMILES,TDP1 cell noCPT,ELG1 DNA repair,DT40 TDP1 CPT,HT1080NT lethal,HT1080 IDH1KD tx,IL-1B inflam inh
CCCCNC(=O)CCn1ccc2cc(S(=O)(=O)N3CCCC3)ccc21,?,-,-,-,-,-
COc1ccc(C(=O)NCC(=O)OCC(=O)Nc2ncc(Cl)cc2Cl)cc1[N+](=O)[O-],-,-,-,-,-,-
COc1ccc(N(Cc2cccs2)C(=O)c2ccc(Br)o2)cc1,18.4µM,.,14.6µM,.,.,.
Cc1ccc(C(=O)NCCc2cc3ccc(C)c(C)c3[nH]c2=O)cc1[N+](=O)[O-],?,?,10µM,-,-,-
O=P(O)(O)C(O)(Cn1ccnc1)P(=O)(O)O,-,.,-,.,.,.
COc1ccc2c(c1)OC(C)CN(CCNC(=O)c1ccc(-n3cccn3)cc1)C2 (configuration not stated),-,.,-[9.04 µM],.,.,.
O=C(N=Nc1c(O)[nH]c2ccccc12)Nc1ccccc1,?,.,18µM,-,-,-
CCCc1cc(=O)oc2cc(OC(C)C(=O)NCCCn3ccnc3)ccc12 (configuration not stated),-,-,-,-,-,-
COc1ccc(/C=C/C(=O)NCCN=C2NS(=O)(=O)c3ccccc32)cc1,-,-,-,-,-,-
CCc1ccc2[nH]c(=O)c(CN(Cc3nnnn3C3CCCC3)C3CCCCC3)cc2c1,?,?,?,-,?,?
NN(Cc1ccccc1)C(=S)Nc1ccc(Cl)c(Cl)c1,-,-,-,-,-,-55.8
COC(=O)c1ccc(C2Nc3ccc(/C(C)=N/NC(=O)C(OC)c4ccccc4)cc3C3C=CCC32)cc1 (configuration not stated),15µM,-,13µM,-,-,-
COC(=O)C1CCN(Cc2ccc3c(c2)CN(C(=O)c2cc(C)oc2C)CCO3)CC1,-,.,-[9.04 µM],.,.,.
CN(C)C(CNC(=O)c1ccc2c(=O)n(-c3ccccc3F)c(=S)[nH]c2c1)Cc1ccccc1 (configuration not stated),18µM,-,26µM,-,-,-
CCCC(=O)c1ccc(N2CCN(C(=O)c3ccccc3Br)CC2)c(F)c1,13µM,?,18.4µM,-,-,-
C/C(=N/NC(=O)COc1cc(C)ccc1C(C)C)C(=O)O,-,-,-,?,6.5µM,-
COc1cccc([C@H]2Nc3ccc(S(=O)(=O)Nc4cc(C)ccc4C)cc3[C@H]3C=CC[C@H]32)c1,5.2µM,.,3.7µM,.,.,.
COc1ccc(C(=O)N/N=C(\C)CC(=O)Nc2ccc3ccccc3c2)c(OC)c1,-,-,-,-,-,-
COCCNC(=O)CSc1nc(-c2ccccc2)c(-c2ccccc2)o1,?,?,12µM,-,-,-
c1ccc(C2c3c(ccc4ccccc34)Oc3ncn4nc(-c5ccco5)nc4c32)cc1 (configuration not stated),?,?,?,-,-,-
CCCc1ccc(-c2cc(NC(=O)CSc3nnc(N)s3)n(-c3ccccc3)n2)cc1,21µM,?,23µM,16µM,?,?
Cc1ccc(N2C(=O)CC(Sc3nc4ccccc4o3)C2=O)cc1Cl (configuration not stated),3.3µM,-,4.1µM,-,-,-
Cc1ccc(S(=O)(=O)N2CCN(C(=O)c3cc(=O)c4ccccc4o3)CC2)cc1,?,-,?,-,-,-
COCCNC(=O)C1Cc2c(-c3ccc(NC(C)=O)cc3)ccnc2O1 (configuration not stated),?,.,?,-,-,-
CCCCNC(=O)C1C(c2ccccc2)=Nc2ccccc2N1C(=O)c1ccc2c(c1)OCO2 (configuration not stated),?,.,?,-,-,-
SMILES,TDP1 cell noCPT,ELG1 DNA repair,DT40 TDP1 CPT,HT1080NT lethal,HT1080 IDH1KD tx,IL-1B inflam inh
O=S(=O)(c1ccccc1)N1N=C(c2ccccc2)CC1c1ccccc1F (configuration not stated),?,-,16µM,-,-,-
CCCN(CCC)C(=O)C1CCCN(S(=O)(=O)c2ccc3c(c2)oc(=O)n3C)C1 (configuration not stated),?,-,?,-,-,-
CCCOc1ccc(NC(=O)CC2C(=O)N(c3ccc(C)cc3)C(=O)N2Cc2cccc(OC)c2)cc1 (configuration not stated),-,.,-,.,.,.
CCOC(=O)CSc1nnc(-c2ccc(OC)cc2)o1,-,.,-,.,.,.
CCOc1ccc(-n2c(SCC(=O)Nc3ccc(CC)cc3)nc3n[nH]c(C)c3c2=N)cc1,21µM,?,?,?,18µM,-
O=C1NC(=Nc2ccccc2)S/C1=C\C=C\c1ccco1,9.2µM,?,8.2µM,?,?,-
CC(=O)Nc1cccc(-c2nc3ccccc3s2)c1,-,?,-,-,-,-
O=C(Nc1cccc(C(F)(F)F)c1)OCCN1CCN(Cc2ccccc2)CCC1=O,?,-,21µM,-,-,-
CCN(CC)CCCN(Cc1cc2cc3c(cc2[nH]c1=O)OCO3)C(=S)Nc1ccc(OC)cc1,29µM,-,-,-,-,-71
